Bioassay records as filed in PubChem.
Many of the other results were omitted from the sample, so hits are more common in it than they were.
IDE exosite FP – exo-site inhibitors of human IDE, primary screen, biochemical, fluorescence anisotropy, probe displacement. 17,000 tested, 6.3% active. z-score at 20 µM. AID 1259349, 2017. Insulin-degrading enzyme (Homo sapiens), P14735. purified IDE, FL-6b probe fluorescence polarization; stronger effect = lower value;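 active = z-score of -3 or lower, meaning strong loss of probe binding signal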;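 also: His-tagged human IDE residues 42-1019 made in E. coli with 30 nM FL-6b probe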
An asterisk follows results filed as active; ! = repeats disagree.

SMILES	IDE exosite FP
Cc1cccc(-c2ccc([C@@H]3[C@@H](CO)N4CCCCN(C(=O)c5ccc6c(c5)OCO6)C[C@H]34)cc2)c1	0.501
COc1cc(CN2CC3(CCN(C(=O)c4cccnc4)CC3)c3c([nH]c4cc(OC)ccc34)[C@@H]2CO)cc(OC)c1	-4.14*
COc1ccc2c3c(n(C)c2c1)[C@H](CO)N(C(=O)NC1CCCCC1)CC31CCN(C)CC1	-1.67
O=C(C1CCCCC1)N1CC(=O)N2[C@@H](CO)[C@@H](c3ccc(C#CCc4ccccc4)cc3)[C@@H]2C1	-0.614
O=C(c1ccccc1F)N1CC(=O)N2[C@@H](CO)[C@@H](c3ccc(-c4cccnc4)cc3)[C@@H]2C1	-1.36
CCS(=O)(=O)NCC[C@H]1CC[C@H](NS(=O)(=O)c2ccccc2C)[C@H](CO)O1	1.98
COCCNC(=O)C[C@H]1C[C@H]2c3cc(NC(=O)CN(C)C)ccc3O[C@H]2[C@@H](CO)O1	-1.14
CCC(=O)N1CCCCN2[C@H](CO)[C@@H](c3ccc(C#Cc4ccccc4)cc3)[C@@H]2C1	-9.16*
O=C(C[C@H]1CC[C@H]2[C@@H](COC[C@@H](O)CN2S(=O)(=O)c2ccccc2F)O1)N1CCC(Cc2ccccc2)CC1	-1.81
CCS(=O)(=O)Nc1ccc2c(c1)C(=O)N(C)[C@@H]1CC[C@@H](CC(=O)NCc3ccccc3F)O[C@H]1CO2	-0.651
COc1ccc(-c2ccc([C@@H]3[C@H]4CN(C(=O)C5CCCC5)CC(=O)N4[C@H]3CO)cc2)cc1	-1.11
Cc1cccc(S(=O)(=O)N2CCCCN3[C@H](CO)[C@H](c4ccc(-c5cccnc5)cc4)[C@H]3C2)c1	4.93
CN(C)CC(=O)N1[C@H](C#N)[C@@H](c2ccc(/C=C/c3ccccc3)cc2)[C@H]1CO	-5.4*
O=C(C1CCOCC1)N1CC(=O)N2[C@H](C1)[C@H](c1ccc(-c3ccccc3F)cc1)[C@@H]2CO	0.931
O=C(C[C@H]1CC[C@@H]2[C@H](COC[C@H](O)CN2C(=O)c2ccc(F)cc2)O1)N1CCCCC1	1.37
COCC(=O)NC[C@@H]1N[C@@H](CO)[C@H]1c1ccc(-c2ccccc2F)cc1	-3.81*
CCCC(=O)Nc1ccc2c(c1)C(=O)N(C)[C@H]1CC[C@H](CC(=O)N3CCCCC3)O[C@H]1CO2	-0.591
COC(=O)c1ccc(CN2CC(=O)N3[C@H](CO)[C@H](c4ccc(-c5cccnc5)cc4)[C@@H]3C2)cc1	-0.103
C[C@H](CO)N1C[C@H](C)[C@H](CN(C)C(=O)CCC(F)(F)F)OCCCC[C@H](C)Oc2ccc(NC(=O)C3CCCCC3)cc2C1=O	0.688
COc1cc(CN2C[C@@H]3N[C@H](C2)C3c2ccc(-c3ccc(C#N)cc3)cc2)cc(OC)c1 (some centres not stated)	-0.741
O=C(C1CCOCC1)N1CC(=O)N2[C@H](C1)[C@@H](c1ccc(-c3ccccc3F)cc1)[C@@H]2CO	-8.97*
C(=C\c1ccc(C2[C@H]3CNC[C@@H]2N3Cc2ccccn2)cc1)/c1ccccc1 (some centres not stated)	-3.77*!
CCC(=O)N1[C@H](CO)[C@@H](c2ccccc2)[C@@H]1CN(CC)C(=O)NC1CCCC1	1.7
Cn1cnc(S(=O)(=O)N2CCCCN3[C@H](C2)[C@H](c2ccc(-c4ccccc4)cc2)[C@@H]3CO)c1	1.67
CCC(=O)N1C[C@H](C)[C@@H](OC)CN(C)C(=O)c2ccc(NC(=O)CC(F)(F)F)cc2OC[C@H]1C	1.94
SMILES	IDE exosite FP
C/C=C/c1ccc([C@@H]2[C@@H](CO)N(C(=O)COC)[C@@H]2CNC(=O)CC)cc1	4.29
O=C(CN1CCOCC1)N1CCCCN2[C@@H](CO)[C@H](c3ccc(C#Cc4ccccc4)cc3)[C@@H]2C1	-7.13*
O=C(CC1CC1)N1CC(=O)N2[C@H](C1)[C@H](c1ccc(C#Cc3ccc(F)cc3)cc1)[C@@H]2CO	-1.67
Cc1cccc(-c2ccc([C@@H]3[C@H](CO)N4CCCCN(S(=O)(=O)c5cn(C)cn5)C[C@@H]34)cc2)c1	-19.5*
COCC(=O)N1CC2(CN(Cc3ccccc3)C2)c2c(n(C)c3cc(OC)ccc23)[C@@H]1CO	-1.09
CN(C)CC(=O)N1CCCCN2[C@H](CO)[C@H](c3ccc(-c4cccnc4)cc3)[C@H]2C1	1.85
COc1cccc(C#Cc2ccc([C@H]3[C@@H](CO)N(C(=O)C4CCOCC4)[C@H]3C#N)cc2)c1	-5.09*
COCC#Cc1ccc([C@H]2[C@@H](CO)N3C(=O)CN(C(=O)c4cccnc4)C[C@H]23)cc1	4.81
O=C(NC1CCCCC1)N1CC(=O)N2[C@@H](CO)[C@H](c3ccc(-c4cccc(F)c4)cc3)[C@@H]2C1	-1.22
O=C1N[C@@H](Cc2ccccc2)COCc2cnnn2CC[C@@H]1Cc1ccc(-c2ccccc2)cc1	0.777
O=C(C1CCOCC1)N1CC(=O)N2[C@H](CO)[C@@H](c3ccc(C#Cc4cccc(F)c4)cc3)[C@H]2C1	-4.42*
O=C(C[C@H]1C[C@H]2c3cc(NS(=O)(=O)c4ccccc4)ccc3O[C@H]2[C@H](CO)O1)NCC(F)(F)F	0.904
CCC(=O)N1CC(=O)N2[C@@H](CO)[C@@H](c3ccc(C#Cc4cccc(OC)c4)cc3)[C@@H]2C1	-11*
COc1cccc(-c2ccc(C3[C@H]4CNC[C@@H]3N4C(=O)Nc3ccccc3Cl)cc2)c1 (some centres not stated)	-1.83
Cc1ccccc1S(=O)(=O)N1CCCCN2[C@H](CO)[C@@H](c3ccc(-c4cncnc4)cc3)[C@@H]2C1	-4.63*
COc1ccc2c3c([nH]c2c1)[C@H](CO)N(Cc1ccccc1)CC31CN(C(=O)c2ccccn2)C1	-1.79
CC(=O)N1CCCCN2[C@H](CO)[C@H](c3ccc(-c4ccc(C)cc4)cc3)[C@H]2C1	-1.76
O=C(CC1CC1)N1CC(=O)N2[C@@H](CO)[C@@H](c3ccc(C#Cc4cccc(F)c4)cc3)[C@@H]2C1	-0.608
COc1ccc2c3c([nH]c2c1)[C@H](CO)N(Cc1ccncc1)CC31CN(C(=O)CN(C)C)C1	-0.942
O=C(c1cc2c(c(-c3cccc(Br)c3)n1)[C@H](CCO)NC2)N1CCCCC1	1.74
CCCNC(=O)N1[C@@H](C#N)[C@@H](c2ccc(C#Cc3ccc(F)cc3)cc2)[C@@H]1CO	5.37
CN(C)C(=O)c1cccc(-c2ccc([C@@H]3[C@@H](CO)N4C(=O)CN(C(=O)C5CCCCC5)C[C@@H]34)cc2)c1	2.76
O=C(NCC[C@H]1CC[C@@H](NC(=O)C2CCOCC2)[C@@H](CO)O1)c1cc(Cl)cc(Cl)c1	-0.77
CCC(=O)N1CCCCN2[C@@H](CO)[C@@H](c3ccc(-c4cccc(C#N)c4)cc3)[C@@H]2C1	0.404
CCC(=O)N1[C@H](CO)[C@@H](c2ccccc2)C12CN(C(=O)c1ccncc1)C2	1.2
SMILES	IDE exosite FP
C[C@H](NC(=O)C[C@@H]1CC[C@@H]2[C@H](COc3ccc(NC(=O)C4CCOCC4)cc3C(=O)N2C)O1)c1ccccc1	-1.81
C/C=C/c1ccc([C@H]2[C@@H](CO)N3CCCCN(C(=O)Nc4ccccc4F)C[C@H]23)cc1	3.3
COCC#Cc1ccc([C@H]2[C@H](CO)N3C(=O)CN(C(=O)C4CC4)C[C@@H]23)cc1	0.526
C[C@@H]1CN([C@@H](C)CO)C(=O)c2cc(-c3ccc(F)cc3)cnc2O[C@H]1CN(C)S(C)(=O)=O	0.988
N#C[C@@H]1[C@@H](c2ccc(-c3ccccc3F)cc2)[C@@H](CO)N1C(=O)C1CCC1	1.22
Cc1cccc(-c2ccc([C@H]3[C@@H](CO)N4CCCCN(C(=O)c5ccc6c(c5)OCO6)C[C@H]34)cc2)c1	-8.11*
